# Test results: PubChem BioAssay AID463173 (ICCB-Longwood Screening Facility, Harvard Medical School, 2010)
# Among all 52,000 compounds or so, about 4,300 (8.3%) were called active. Cut-off read from the data, not from the text of the source: active = survival mostly below about 52% (no sharp cut-off); inactive = mostly above about 56%. Many of the other results were omitted from the sample, so actives are more common in it than they were.
# Tested on: DeltatarO mutant
# Assay: S. aureus survival, RN4220 and DeltatarO strains – OD600, teichoic acid synthesis inhibitors, primary screen (AID 463173)
# Conditions: S. aureus RN4220 wild type/DeltatarO growth, OD600, 18 h, stronger effect = lower value, screened at 18.75 µg/mL (by protocol)
row,Compound,survival
1,CCC(C(=O)Nc1cccc(Cl)c1C)n1nc(-c2ccc(C)cc2)ccc1=O (stereo not given),41% (active)
2,CCCCN1CC(c2nc3ccccc3n2CCCCOc2cccc(C)c2C)CC1=O (stereo not given),2% (active)
3,Cc1sc(NC(=O)C2c3ccccc3Oc3ccccc32)c(C(=O)OC(C)C)c1C,59% (inactive)
4,O=C(c1ccccc1)N(Cc1nc2ccccc2c(=O)[nH]1)C1CCCC1,70% (inactive)
5,COc1ccc2nc(NC(=O)c3ccc(S(=O)(=O)N4CCC(C)CC4)cc3)sc2c1,91% (inactive)
6,CCC(Cn1nnc2ccccc2c1=O)NC(=O)Nc1ccc(C)c(C)c1 (stereo not given),45% (inactive)
7,FC(F)(F)c1cc(-c2ccccc2)nc2cc(-c3ccccc3)nn12,59% (inactive)
8,Cc1cc(C)c(NC(=O)CN2C(=O)c3cccnc3Sc3ccccc32)c(C)c1,83% (inactive)
9,CCOCN(C(=O)Cn1c(C)nc2ccccc21)c1c(C)cccc1CC,125% (inactive)
10,COCCn1nnnc1C(c1ccc2ncccc2c1)N1CCc2ccccc21 (stereo not given),98% (inactive)
11,Cc1ccc2c(CNCc3cccs3)c(C(=O)O)n(Cc3ccc(F)cc3)c2c1,82% (inactive)
12,Cn1c(SCc2ccc(F)cc2)nc2ccc(C(=O)NCc3ccc(Cl)cc3)cc21,50% (inactive)
13,CCc1ccc(-c2cn3c(n2)sc2cc(C(=O)NC4CCCCCC4)ccc23)cc1,79% (inactive)
14,COc1cccc(NS(=O)(=O)c2ccc3[nH]cc(C(=O)NCCc4ccccc4)c(=O)c3c2)c1,83% (inactive)
15,O=C(NC1CCCCCC1)C1CCN(C(=O)N2CCOc3ccccc32)CC1,76% (inactive)
16,O=C(C1CCCN(S(=O)(=O)c2cccs2)C1)N1CCN(c2ccccc2F)CC1 (stereo not given),85% (inactive)
17,Cc1csc2nc(COC(=O)c3ccc(NC(=O)C(C)Oc4ccccc4)cc3)cc(=O)n12 (stereo not given),134% (inactive)
18,Cc1ccc(-c2cn3c(n2)sc2cc(C(=O)NC4CCCCC4)ccc23)cc1,68% (inactive)
19,CCOC(=O)c1cc(OC(=O)c2ccc(Cl)cc2)n(-c2ccccc2)n1,85% (active)
20,Cc1ccccc1OCC(=O)Nc1ccc(-c2nc3cc(Cl)cc(Cl)c3o2)cc1,62% (inactive)
21,Cc1cccc(OCc2nc(C#N)c(NCc3ccccc3Cl)o2)c1,53% (inactive)
22,Cc1cccc(CS(=O)(=O)Cc2ccc(C(=O)NCc3ccccc3)o2)c1,124% (inactive)
23,Cc1cccc(CCn2c(=O)c3ccccc3n(Cc3ccccc3C)c2=O)c1,72% (inactive)

row,Compound,survival
1,CCN(CC)c1ccc(-c2nc(-c3ccccn3)no2)cc1[N+](=O)[O-],41% (active)
2,COc1ccc(C2(NC(=O)c3ccc(Cn4cc(Cl)cn4)o3)CCCCC2)cc1,102% (inactive)
3,CCOc1cccc(C(=O)Nc2ccc(Cl)cn2)c1,72% (inactive)
4,Cc1cccn2c(=O)c(C(=O)NCCc3ccc(S(N)(=O)=O)cc3)c(O)nc12,51% (inactive)
5,Cc1ccc(C)c(Cn2c(=O)n(Cc3ccccc3)c(=O)c3c2c2cc(C)ccc2n3C)c1,78% (inactive)
6,O=C(Cn1ncc2c3ccccc3n(Cc3cccc(Cl)c3)c2c1=O)NCc1cccs1,99% (inactive)
7,COc1cc(NC(=O)Cn2ncc3c([nH]c4ccc(C)cc43)c2=O)cc(OC)c1OC,86% (inactive)
8,CC(C)C1N=C2c3ccccc3N=C(SCC(=O)NCc3ccc(F)cc3)N2C1=O (stereo not given),73% (inactive)
9,Cc1ccc2c(c1)N(C(=O)N1CCC(C(=O)NC3CCCCCC3)CC1)CCO2,82% (inactive)
10,CCCCC(CC)CNC(=O)CN(C)S(=O)(=O)c1ccc2c(c1)c(=O)n(C)c(=O)n2C (stereo not given),73% (inactive)
11,Cc1ccc(C(C)C)c(OCC(=O)Nc2cccc(-c3nc4ncccc4o3)c2)c1,2% (active)
12,CCC(C(=O)Nc1ccc(C(=O)OC)cc1)n1c(=O)c(-c2ccccc2NC(C)=O)nc2ccccc21 (stereo not given),94% (inactive)
13,CC(C)(C)OC(=O)N1CCC(c2c(C(=O)NCCN3CCC(Cc4ccccc4)CC3)cnn2-c2ccccc2)CC1,80% (inactive)
14,COc1ccc2c(c1)c1c(c(=O)n(-c3ccc(F)c(Cl)c3)c(=O)n1Cc1ccccc1C)n2C,83% (inactive)
15,COc1cc(NC(=O)Cc2noc3ccccc23)cc(OC)c1OC,57% (inactive)
16,O=C(CSc1nc(-c2ccccc2)no1)N1CCN(c2ccccc2)CC1,99% (inactive)
17,COc1ccc(-c2nc3sc(CCNC(=O)Cc4ccc(F)cc4)c(C)n3n2)cc1,94% (inactive)
18,CCOc1ccc(CNC(=O)C2Cc3ccccc3N2C(=O)CC)cc1OC (stereo not given),78% (inactive)
19,CCCCOC(=O)c1ccc(NC(=O)c2cc(-c3ccccc3)on2)cc1,91% (inactive)
20,COc1ccc(CCn2c3c(c(=O)[nH]c2=O)C(NC(=O)c2ccccc2OC)(C(F)(F)F)C(=O)N3)cc1OC (stereo not given),81% (inactive)
21,Cc1cc(SCC(=O)NCc2ccc(Cl)cc2)nc(=O)[nH]1,86% (inactive)
22,CCOc1cccc(C(=O)N(Cc2ccc(C(C)C)cc2)C2CCS(=O)(=O)C2)c1 (stereo not given),40% (active)
23,CC1CCCN(Cc2nc3c(c(=O)n(C)c(=O)n3C)n2Cc2ccc(Cl)cc2)C1 (stereo not given),90% (inactive)

row,Compound,survival
1,Cc1ccc(-c2cc(C(=O)Oc3ccccc3)c3cc(C)ccc3n2)cc1,76% (inactive)
2,COc1ccc(CNC(=O)c2cc3c(s2)-c2c(C)cccc2OC3)cc1,87% (inactive)
3,CCCCN(C)C(=O)C1CCCN(c2ncnc3onc(-c4ccc(F)cc4)c23)C1 (stereo not given),77% (inactive)
4,Cc1cc(C)c2oc(-c3ccc(NC(=O)c4cc(Br)ccc4Cl)cc3)nc2c1,89% (inactive)
5,COC(=O)c1ccc(NC(=O)CC2C(=O)N(c3cccc(OC)c3)C(=O)N2Cc2ccco2)cc1 (stereo not given),70% (inactive)
6,CCC(=O)Nc1nnc(C(C)(C)C)s1,51% (active)
7,CCOc1ccc(C(=O)NCc2ccc3c(c2)CCN3C(=O)c2ccc(Cl)cc2)cc1,91% (inactive)
8,O=C(NCCc1ccc(Cl)cc1)C(=O)NCC(c1ccco1)S(=O)(=O)c1ccc(Cl)cc1 (stereo not given),94% (inactive)
9,Cc1ccc2nc(-c3ccc(Cl)c(NC(=O)c4cccnc4)c3)oc2c1,126% (inactive)
10,Cc1oc(-c2ccccc2Cl)nc1CS(=O)(=O)CC(=O)NC(C)c1ccccc1 (stereo not given),63% (inactive)
11,Cc1ccc(CN(C(=O)COc2ccccc2[N+](=O)[O-])c2ccccn2)cc1,46% (inactive)
12,CCOC(=O)c1cc2c(=O)n3ccccc3nc2n(CC2CCCO2)c1=NC(=O)c1cccc(C)c1 (stereo not given),29% (active)
13,O=C(Cn1nc2c(cc1=O)CCCC2)NCc1ccccc1Cl,144% (inactive)
14,O=C(Nc1cccc(C(F)(F)F)c1)N1CCC(CN2CCCCCC2)CC1,83% (inactive)
15,Cc1cccc2c1-c1sc(C(=O)NCc3ccccc3Cl)cc1CO2,55% (inactive)
16,CCOc1ccc(CCNC(=O)Cn2nc(C)c3c(C)n(-c4ccccc4)nc3c2=O)cc1OCC,25% (active)
17,Cc1cccc(Cc2c(C)nc3c(-c4ccccc4)c(C)[nH]n3c2=O)c1,16% (active)
18,CCC(CO)Nc1ncnc2c1cnn2-c1ccc(C)cc1 (stereo not given),-5% (active)
19,Cc1c(C(=O)Nc2ccccc2)sc2nc(-c3cc4cc(Cl)ccc4oc3=O)[nH]c(=O)c12,45% (active)
20,Cc1ccc(CNC(=O)c2ccc(CS(=O)(=O)Cc3ccc(F)cc3)o2)cc1,77% (inactive)
21,COc1cc(-c2nnc(SCC(=O)N3CCCc4ccccc43)o2)cc(OC)c1OC,66% (inactive)
22,O=C(Cn1nnc(-c2cccc(C(F)(F)F)c2)n1)NCc1ccc(F)cc1,77% (inactive)
23,Cc1ccc(C)c(C(=O)COC(=O)CCCC(=O)Nc2cc(C(F)(F)F)ccc2Cl)c1,25% (active)

row,Compound,survival
1,CCOc1ccc(CCNC(=O)CCc2c(C)nc3c(-c4ccccc4)c(C)nn3c2C)cc1OCC,70% (inactive)
2,CCCC(=O)N1CCCC(c2nc3c(nnn3Cc3ccccc3)c(=O)[nH]2)C1 (stereo not given),102% (inactive)
3,Cc1cccc(C)c1Nc1c(-c2ccccc2F)nc2cccc(C)n12,6% (active)
4,CC(CCc1ccccc1)NC(=O)CSc1n[nH]c(-c2ccc(F)cc2)n1 (stereo not given),126% (inactive)
5,COc1ccc(OC)c(C2C(C(N)=O)=C(C)Nc3nc(-c4cccc(Cl)c4)nn32)c1 (stereo not given),113% (inactive)
6,CCC(=O)N=c1sc2ccccc2n1-c1ccccc1,71% (inactive)
7,COc1ccccc1NC(=O)N1CCN(c2cc(-c3ccccc3)nc3ncnn23)CC1,66% (inactive)
8,CCC(=O)N1CCc2cc(S(=O)(=O)CCC(=O)N3CCN(c4cccc(C)c4C)CC3)ccc21,98% (inactive)
9,Cc1ccc2oc(-c3ccc(Cl)c(NC(=O)Cc4ccccc4)c3)nc2c1,95% (inactive)
10,O=c1c(=O)n(-c2ccccc2)ccn1Cc1c(F)cccc1Cl,44% (active)
11,Cc1cc2nc(-c3cccc(NC(=O)c4cccc5ccccc45)c3)oc2cc1C,57% (inactive)
12,Cc1ccc(-n2c(=O)[nH]c3sc4c(c3c2=O)CCCC4)cc1,133% (inactive)
13,COc1ccc2nc(N(Cc3cccnc3)C(=O)c3ccc4c(c3)OCCO4)sc2c1,65% (inactive)
14,NNC1=NC2CS(=O)(=O)CC2S1 (stereo not given),56% (inactive)
15,Cc1ccc(NC2=C(c3ccc(C(F)(F)F)cc3)C(=O)c3ccccc32)cc1F,28% (active)
16,Cc1ccccc1Nc1c(-c2cccc(O)c2)nc2ccc(Br)cn12,64% (inactive)
17,O=S(=O)(Nc1ccc(F)cc1F)c1ccc(-n2cccn2)cc1,70% (inactive)
18,Cc1cc(C)n2nc(NCc3ccccc3Cl)nc2n1,90% (inactive)
19,O=C(Nc1cccc(C(F)(F)F)c1)c1cccc(C(=O)Nc2cccc(C(F)(F)F)c2)c1,84% (inactive)
20,N#Cc1c(-n2ncnc2-c2cccc(Cl)c2)sc2c1CCCCC2,61% (inactive)
21,COc1ccc(OC)c(NC(=O)CSc2ccc(-c3sc(C)nc3C)nn2)c1,83% (inactive)
